Several values for one entry are separate records, joined by “and”; a condition that tells them apart may be missing. Equal values may be shown once. Where a name gives a salt, the structure may show the parent alone.
Tests used:
Test in all cases: cell viability relative to vehicle control; higher = less cytotoxic
Settings in all cases: 10 µM
K562 = system: K562
In short: (§1)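 CRISPR-edited SRSF2 P95 mutant and isogenic wild-type clones of four leukaemia lines were screened against Selleck bioactive, kinase and epigenetic probe libraries, with identity-inconsistent compounds removed. Compounds were acoustically dispensed into 384-well plates at a single 10 µM dose, with 2000 cells in 50 µL medium per well. After 48 h, supernatant was removed and CellTiter-Glo luminescence was read. Viability was expressed as percent of the on-plate DMSO vehicle control, analysed in Genedata Screener.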

MARIMO = system: MARIMO
In short: as §1

MOLM14 = system: MOLM14
In short: as §1

OCI-AML2 = system: OCI-AML2
In short: as §1

Row | Structure (SMILES) | cell viability (K562; SRSF2 genotype: SRSF2 P95H/wt) | cell viability (K562; SRSF2 genotype: SRSF2 wt/wt) [%] | cell viability (MARIMO; SRSF2 genotype: SRSF2 P95H/wt) [%] | cell viability (MARIMO; SRSF2 genotype: SRSF2 wt/wt) [%] | cell viability (MOLM14; SRSF2 genotype: SRSF2 P95H/wt) [%] | cell viability (MOLM14; SRSF2 genotype: SRSF2 wt/wt) [%] | cell viability (OCI-AML2; SRSF2 genotype: P95H/wt) [%] | cell viability (OCI-AML2; SRSF2 genotype: wt/wt) [%]
1 | NC(=O)c1ccc(-c2nc(-c3ccccn3)c(-c3ccc4c(c3)OCO4)[nH]2)cc1 | 103% and 105% | 97.9 | 100 | 106 | 102 | 97.9 | 109 | 98.3
2 | Cc1cn([C@H]2C=C[C@@H](CO)O2)c(=O)[nH]c1=O [Stavudine] | 104% and 107% | 98.3 | 95 | 96.1 | 102 | 103 | 97.2 | 110
3 | CC1=C[C@H](O)CC(C)(C)[C@H]1/C=C/C(C)=C/C=C/C(C)=C/C=C/C=C(C)/C=C/C=C(C)/C=C/C1=C(C)C[C@@H](O)CC1(C)C [lutein] | 99.5% and 98.9% | 95.8 | 88.7 | 100 | 88.8 | 110 | 103 | 107
4 | CN(Cc1cnc2nc(N)nc(N)c2n1)c1ccc(C(=O)N[C@@H](CCC(=O)O)C(=O)O)cc1 [Abitrexate (Methotrexate)] | 99.8% and 103% | 45.1 | 93 | 93.5 | 103 | 74 | 99.2 | 96.9
5 | Oc1nc(-c2ccc(C(F)(F)F)cc2)nc2c1CSCC2 | 105% and 99.2% | 105 | 104 | 105 | 94 | 95.5 | 94.6 | 96.7
6 | COc1cccc(Nc2c(C(N)=O)cnc3c(C)cc(S(=O)(=O)c4cccc(C(=O)N(C)C)c4)cc23)c1 | 109% and 106% | 108 | 93.5 | 101 | 108 | 103 | 111 | 98.2
7 | C[C@@H]1CC[C@@]2(OC1)O[C@H]1C[C@H]3[C@@H]4CC=C5C[C@@H](O[C@@H]6O[C@H](CO)[C@@H](O)[C@H](O)[C@H]6O)CC[C@]5(C)[C@H]4CC[C@]3(C)[C@H]1[C@@H]2C [Trillin] | 87.5% and 97.2% | 94 | 76.7 | 78.7 | 84.5 | 93.2 | 88.3 | 98.5
8 | COCCc1ccc(OCC(O)CNC(C)C)cc1 (stereo not given) [Metoprolol tartrate] | 107% and 106% | 106 | 102 | 104 | 104 | 105 | 106 | 106
9 | C[C@@H]1CCO[C@H]2Cn3cc(C(=O)NCc4ccc(F)cc4F)c(=O)c(O)c3C(=O)N12 | 84.5% and 87% | 77.5 | 84.3 | 98.4 | 94.1 | 94 | 92 | 98.5
10 | COc1cc(O)c2c(=O)c(O[C@@H]3O[C@H](CO)[C@@H](O)[C@H](O)[C@H]3O)c(-c3ccc(O[C@@H]4O[C@H](CO)[C@@H](O)[C@H](O)[C@H]4O)cc3)oc2c1 [Complanatuside] | 105% and 101% | 106 | 108 | 104 | 108 | 106 | 107 | 96.2
11 | CC(C)=CCC[C@](C)(O[C@@H]1O[C@H](CO[C@@H]2O[C@H](CO)[C@@H](O)[C@H](O)[C@H]2O)[C@@H](O)[C@H](O)[C@H]1O)[C@H]1CC[C@]2(C)[C@@H]1[C@H](O)C[C@@H]1[C@@]3(C)CC[C@H](O[C@@H]4O[C@H](CO)[C@@H](O)[C@H](O)[C@H]4O)C(C)(C)[C@@H]3CC[C@]12C [Gypenoside XVII] | 112% and 100% | 109 | 108 | 103 | 110 | 106 | 106 | 106
12 | CC[C@H](C)C(=O)O[C@H]1C[C@H](O)C=C2C=C[C@H](C)[C@H](CC[C@@H](O)C[C@@H](O)CC(=O)O)[C@H]21 [Pravastatin sodium] | 103% and 97.3% | 92.3 | 95.2 | 103 | 104 | 102 | 91 | 105
13 | COc1ccc2cc3[n+](cc2c1OC)CCc1cc2c(cc1-3)OCO2 [Berberine] | 65.6% and 74.1% | 72.6 | 67.3 | 62.1 | 75.4 | 81.8 | 52 | 53.8
14 | Cc1nc2cccc(N)c2c(=O)n1C1CCC(=O)NC1=O (stereo not given) [Avadomide(CC-122)] | 108% and 111% | 111 | 102 | 92.7 | 99.2 | 98.2 | 159 | 169
15 | C[C@@H]1O[C@@H](OC[C@H]2O[C@@H](Oc3cc(O)c4c(c3)O[C@H](c3ccc(O)cc3)CC4=O)[C@H](O)[C@@H](O)[C@@H]2O)[C@H](O)[C@H](O)[C@H]1O [Narirutin] | 96.8% and 92.1% | 92.3 | 98.2 | 97.5 | 98.9 | 96.8 | 101 | 99.4
16 | CO/N=C(/C(=O)N[C@@H]1C(=O)N2C(C(=O)OCOC(=O)C(C)(C)C)=C(C)CS[C@H]12)c1csc(N)n1 [Cefetamet pivoxil hydrochloride] | 95.8% and 97% | 102 | 95 | 104 | 92.5 | 103 | 107 | 98.1
17 | Cc1ncc(CO)c(CO)c1O [Pyridoxine] | 98.2% and 103% | 97.3 | 107 | 96.3 | 101 | 102 | 106 | 99.6
18 | CO/N=C(\C(=O)N[C@@H]1C(=O)N2C(C(=O)O)=C(CSc3nnnn3C)CS[C@H]12)c1csc(N)n1 [Cefmenoxime hydrochloride] | 96.7% and 90.3% | 100 | 98.4 | 97.1 | 99.7 | 98.8 | 97.2 | 101
19 | OCc1cc([C@@H](O)CNCCCCCCOCCOCc2c(Cl)cccc2Cl)ccc1O [Vilanterol Trifenate] | 85% and 94.3% | 87 | 79.5 | 86.2 | 72.8 | 82.9 | 73.9 | 76.3
20 | Cc1ccc(Nc2nccc(N(C)c3ccc4c(C)n(C)nc4c3)n2)cc1S(N)(=O)=O [Pazopanib] | 84.1% and 94.1% | 85.8 | 96 | 104 | 69.4 | 83 | 73.8 | 71.2

Row | Structure (SMILES) | cell viability (K562; SRSF2 genotype: SRSF2 P95H/wt) | cell viability (K562; SRSF2 genotype: SRSF2 wt/wt) [%] | cell viability (MARIMO; SRSF2 genotype: SRSF2 P95H/wt) [%] | cell viability (MARIMO; SRSF2 genotype: SRSF2 wt/wt) [%] | cell viability (MOLM14; SRSF2 genotype: SRSF2 P95H/wt) [%] | cell viability (MOLM14; SRSF2 genotype: SRSF2 wt/wt) [%] | cell viability (OCI-AML2; SRSF2 genotype: P95H/wt) [%] | cell viability (OCI-AML2; SRSF2 genotype: wt/wt) [%]
21 | CC(=O)OCc1ccccc1 [Benzyl acetate] | 103% and 94.2% | 100 | 96.5 | 105 | 97 | 107 | 98.3 | 98.4
22 | CCCN(CCC)CCc1cccc2c1CC(=O)N2 [Ropinirole HCl] | 98.9% and 97.5% | 95.9 | 103 | 100 | 103 | 102 | 100 | 89.4
23 | O=C([O-])[O-].[Li+].[Li+] [Lithium carbonate] | 111% and 113% | 108 | 99.6 | 112 | 105 | 108 | 117 | 96.9
24 | CCc1ccc(OCc2ccccc2C(=O)Nc2ccc3nc(C)cc(N)c3c2)cc1 | 0.54% and 0.5% | 0.47 | 0.43 | 0.59 | 0.48 | 0.57 | 0.44 | 0.53
25 | Nc1ccccc1NC(=O)c1ccc(CNc2nccc(-c3cccnc3)n2)cc1 [Mocetinostat (MGCD0103)] | 4.12% and 14.8% | 10.5 | 7.4 | 9.28 | 0.6 | 0.42 | 0.44 | 3.29
26 | CC(C)C[C@H](NC(=O)[C@H](Cc1ccccc1)NC(=O)c1cnccn1)B(O)O [Bortezomib (Velcade)] | 1.99% and 2.21% | 1.46 | 0.39 | 0.93 | 0.29 | 0.31 | 0.19 | 0.25
27 | CC(C)[C@H](CO)Nc1nc(Nc2cccc(Cl)c2)c2ncn(C(C)C)c2n1 [Purvalanol A] | 82.5% and 94.9% | 85.1 | 72 | 83 | 41.2 | 33.9 | 47.6 | 54.3
28 | Oc1cc(O)c(Cl)cn1 [Gimeracil] | 105% and 98.5% | 92.4 | 101 | 109 | 102 | 107 | 101 | 111
29 | COc1ccc(/C=C/c2cc(OC)cc(=O)o2)cc1 [Yangonin] | 108% and 102% | 104 | 97.7 | 99.3 | 115 | 114 | 94.1 | 98.2
30 | C[C@H](NCc1ccc(OCc2cccc(F)c2)cc1)C(N)=O [Safinamide] | 101% and 109% | 107 | 103 | 105 | 98.7 | 106 | 104 | 106
31 | C=CC(=O)Nc1cc(Nc2nccc(-c3c[nH]c4ccccc34)n2)c(OC)cc1N(C)CCN(C)C | 12.6% and 20.8% | 24 | 6.47 | 9.15 | 0.38 | 0.41 | 0.35 | 0.67
32 | Nc1nc(CC(=O)Nc2ccc(CCNC[C@H](O)c3ccccc3)cc2)cs1 [Mirabegron (YM178)] | 102% and 111% | 107 | 103 | 114 | 101 | 103 | 110 | 93.1
33 | N#CCC1(n2cc(-c3ncnc4[nH]ccc34)cn2)CN(C2CCN(C(=O)c3ccnc(C(F)(F)F)c3F)CC2)C1 | 99.3% and 104% | 107 | 97.5 | 101 | 97.6 | 102 | 108 | 110
34 | CCOC(=O)C1=C(C)NC(=S)NC1c1cccc(O)c1 (stereo not given) [Monastrol] | 106% and 97.8% | 103 | 103 | 99.4 | 105 | 103 | 101 | 102
35 | CCCCc1ccc(O)cc1O [4-Butylresorcinol] | 99.6% and 85.8% | 91.2 | 90.6 | 102 | 86.5 | 93.8 | 85.7 | 88.9
36 | CC#CC(=O)N1CCC[C@H]1c1nc(-c2ccc(C(=O)Nc3ccccn3)cc2)c2c(N)nccn12 [Acalabrutinib (ACP-196)] | 93.2% and 96.6% | 94.1 | 101 | 113 | 95.4 | 100 | 90.2 | 96.9
37 | OC[C@@H](O)[C@@H](O[C@@H]1O[C@H](CO)[C@H](O)[C@H](O)[C@H]1O)[C@H](O)[C@@H](O)CO [Lactitol] | 101% and 92.3% | 98.9 | 94.4 | 100 | 99.8 | 101 | 91 | 95.1
38 | CO/N=C(\C(=O)N[C@@H]1C(=O)N2C(C(=O)O)=C(Cn3ccc(=N)n3CCO)CS[C@H]12)c1csc(N)n1 [Cefoselis sulfate] | 95.5% and 104% | 94 | 92.6 | 98 | 100 | 101 | 103 | 96.8
39 | COc1cc(-c2coc3cc4c(c(OC)c3c2=O)OCO4)cc(OC)c1OC [Irisflorentin] | 93.9% and 96.7% | 93.6 | 89.8 | 96.8 | 96.8 | 97.9 | 81.6 | 90.9
40 | O=c1cc(-c2ccc(O)c(O)c2)oc2c([C@@H]3O[C@H](CO)[C@@H](O)[C@H](O)[C@H]3O)c(O)cc(O)c12 [Orientin] | 104% and 101% | 101 | 100 | 97.3 | 103 | 103 | 98.8 | 100

Source: the supplement of paper PMC10981050
